Laboratory results reported in PubChem BioAssay (Tox21).
Where “and” joins values, the source holds several entries; their conditions need not be identical. Equal entries are not always repeated. Calls of active or inactive are those of the source. Entries that show only a call come without a potency. Unless noted, calls come from the whole dose curve; as a rule, active = well fitted curve in the direction sought with a large enough effect in the repeat runs; inconclusive = weak or mixed curves; inactive = no such curve, though single readings can be large; an effect the other way counts as inactive or inconclusive.

Legend:
[1] = qHTS assay to identify small molecule antagonists of the thyroid receptor (TR) signaling pathway (AID 743065); note: nearly all actives have a fitted effect of over 55% in size; note: potency is the fitted concentration of half-maximal effect
In short: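 GH3.TRE-Luc rat pituitary cells (two TREs driving luciferase) were dosed with compound, then stimulated with 1 nM T3 (final) for 23.5 h at 37 C. ONE-Glo luminescence was the read-out, with CellTiter-Fluor fluorescence as the cytotoxicity counter-screen.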

[2] = test system: thyroid hormone receptor (rat, GH3 cells); assay: qHTS assay to identify small molecule agonists of the thyroid receptor (TR) signaling pathway (AID 743066; calls by dose curve)
[3] = qHTS assay to identify small molecule antagonists of the estrogen receptor alpha (ER-alpha) signaling pathway - cell viability counter screen (AID 743074; calls by dose curve;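 note: HEK293 cells carrying ER-alpha-UAS-bla reporter stimulated with 17beta-estradiol; nearly all actives have a fitted effect of over 45% in size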)
[4] = biological target: Estrogen receptor (Homo sapiens) (UniProt P03372); assay: qHTS assay to identify small molecule agonists of the estrogen receptor alpha (ER-alpha) signaling pathway (AID 743075; calls by dose curve;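 note: HEK293 GripTite cells with ER-alpha and UAS-driven beta-lactamase reporter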; note: potency is the fitted concentration of half-maximal effect)
[5] = biological target: Estrogen receptor (Homo sapiens) (UniProt P03372); assay: qHTS assay to identify small molecule agonists of the estrogen receptor alpha (ER-alpha) signaling pathway using the BG1 cell line (AID 743079); note: nearly all actives have a fitted effect of over 20% in size; note: potency is the fitted concentration of half-maximal effect
[6] = qHTS assay to identify small molecule antagonists of the estrogen receptor alpha (ER-alpha) signaling pathway using the BG1 cell line (AID 743080; calls by dose curve;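 note: BG1 cells stimulated with 17beta-estradiol alongside compound; series mostly up to about 70 µM; nearly all actives have a fitted effect of over 25% in size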)
In short: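 BG1-Luc-4E2 cells (endogenous full-length ER-alpha, 4xERE luciferase) hormone-starved 5 days in charcoal-stripped FBS, plated 4,000/well for 24 h, then compound plus 17beta-estradiol for 21.5 h at 37 C; ONE-Glo luminescence read.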

[7] = qHTS assay to identify small molecule antagonists of the estrogen receptor alpha (ER-alpha) signaling pathway using the BG1 cell line - cell viability counter screen (AID 743081);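 note: compound given together with 17beta-estradiol as the ER stimulus; series mostly up to about 70 µM; nearly all actives have a fitted effect of over 45% in size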
[8] = biological target: Aromatase (Homo sapiens) (UniProt P11511); assay: qHTS assay to identify aromatase inhibitors (AID 743083); note: series mostly up to about 70 µM; nearly all actives have a fitted effect of over 55% in size
[9] = qHTS assay to identify aromatase inhibitors - cell viability counter screen (AID 743084);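 note: cells stimulated with testosterone during compound exposure; nearly all actives have a fitted effect of over 55% in size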
[10] = biological target: Aryl hydrocarbon receptor (Homo sapiens) (UniProt P35869); assay: qHTS assay to identify small molecule that activate the aryl hydrocarbon receptor (AhR) signaling pathway (AID 743085); note: nearly all actives have a fitted effect of over 15% in size; note: potency is the fitted concentration of half-maximal effect;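 for activation: HG2L7.5c1 human HepG2 liver cells with stably integrated DRE-driven firefly reporter; series mostly up to about 70 µM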
In short: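 Steps: seed HepG2-AhR-luc cells; allow 5 h at 37C; pin-transfer test compound or vehicle; incubate 24 h at 37C; add viability dye (30 min, 37C) and read fluorescence; add luciferase substrate (30 min, RT) and read luminescence.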

[11] = qHTS assay to identify small molecule that activate the aryl hydrocarbon receptor (AhR) signaling pathway - cell viability counter screen (AID 743086); note: nearly all actives have a fitted effect of over 45% in size; note: potency is the fitted concentration of half-maximal effect
In short: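 HepG2-AhR-luc (HG2L7.5c1) cells, 4000/well, treated 24 h at 37 C with compound; viability measured as CellTiter-Fluor fluorescence after 30 min in the same wells as the luciferase read.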

[12] = biological target: Peroxisome proliferator-activated receptor gamma (Homo sapiens) (UniProt P37231); assay: qHTS assay to identify small molecule agonists of the peroxisome proliferator-activated receptor gamma (PPARg) signaling pathway (AID 743094; active = well fitted activation curve with a large enough effect in the signal ratio in the repeat runs, not every such curve was filed as active; inconclusive = weak or mixed curves, or effect the other way; inactive = no such curve, though single readings can be large or run the other way; the % refers to the signal ratio)
In short: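 Fluorescence-based beta-lactamase readout in HEK293H PPARg UAS-bla cells after 17 h compound exposure (37C) and 1 h B/G FRET substrate incubation at room temperature.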

[13] = qHTS assay to identify small molecule antagonists of the peroxisome proliferator-activated receptor gamma (PPARg) signaling pathway - cell viability counter screen (AID 743194); note: nearly all actives have a fitted effect of over 55% in size
In short: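 Cytotoxicity counter screen in PPARg-bla HEK293H cells, same wells as reporter assay. Compounds plus 50 nM rosiglitazone (final) for 17 h at 37 C, then viability read by CellTiter-Glo luminescence.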

[14] = qHTS assay for small molecule agonists of the antioxidant response element (ARE) signaling pathway (AID 743202; active = well fitted activation curve with a large enough effect in the signal ratio in the repeat runs, not every such curve was filed as active; inconclusive = weak or mixed curves, or effect the other way; inactive = no such curve, though single readings can be large or run the other way; the % refers to the signal ratio; note: potency is the fitted concentration of half-maximal effect)
In short: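 HepG2 ARE-bla reporter line, 2,000 cells/well; 5 h preincubation 37 C/5% CO2; compound (DMSO) 16 h 37 C; B/G FRET substrate 2 h RT; fluorescence intensity.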

[15] = qHTS assay for small molecule agonists of the antioxidant response element (ARE) signaling pathway - cell viability counter screen (AID 743203; calls by dose curve; note: nearly all actives have a fitted effect of over 55% in size; note: potency is the fitted concentration of half-maximal effect)
In short: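 Parallel cytotoxicity read-out for the ARE-bla screen: HepG2 reporter cells, 16 hrs with compounds, then CellTiter-Glo luminescence.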

[16] = qHTS assay for small molecule activators of the heat shock response signaling pathway - cell viability counter screen (AID 743209); note: nearly all actives have a fitted effect of over 50% in size
In short: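 To flag cytotoxic compounds, HSE-bla HeLa cells plated at 1500 cells/well were dosed for 5 h at 37 C, followed by the reporter FRET read and then CellTiter-Glo, with luminescence recorded 30 min after reagent addition.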

[17] = qHTS assay to identify small molecule agonists of the peroxisome proliferator-activated receptor delta (PPARd) signaling pathway - cell viability counter screen (AID 743211); note: nearly all actives have a fitted effect of over 55% in size; note: potency is the fitted concentration of half-maximal effect
In short: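 Viability of GeneBLAzer PPARd UAS-bla HEK293H cells was assessed after 17 h compound incubation at 37C, using CellTiter-Glo reagent added after the reporter read and luminescence recorded 30 min later.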

[18] = biological target: Peroxisome proliferator-activated receptor gamma (Homo sapiens) (UniProt P37231); assay: qHTS assay to identify small molecule antagonists of the peroxisome proliferator-activated receptor gamma (PPARg) signaling pathway (AID 743191; calls by dose curve; note: series mostly up to about 63 µM; nearly all actives have a fitted effect of over 30% in size)
In short: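 GeneBLAzer PPARg UAS-bla HEK293H cells, 5 h post-plating, exposed to compounds 17 h at 37C. LiveBLAzer B/G FRET substrate added for 1 h at room temperature; beta-lactamase reporter read by fluorescence intensity.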

[19] = qHTS assay for small molecule activators of the heat shock response signaling pathway (AID 743210; active = well fitted activation curve with a large enough effect in the signal ratio in the repeat runs, with a control signal flat, not every such curve was filed as active; inconclusive = weak or mixed curves; the % refers to the signal ratio;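 note: HeLa cells with beta-lactamase reporter driven by heat shock elements; series mostly up to about 63 µM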)
In short: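 Beta-lactamase reporter read-out: FRET substrate fluorescence after 2.5 h at RT, following 5 h compound treatment at 37 C of HeLa cells carrying HSE-driven bla reporter; quantitative HTS format.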

[20] = biological target: Estrogen receptor (Homo sapiens) (UniProt P03372); assay: qHTS assay to identify small molecule antagonists of the estrogen receptor alpha (ER-alpha) signaling pathway (AID 743069; active = well fitted curve in the direction sought with a large enough effect in the signal ratio in the repeat runs, not every such curve was filed as active; inconclusive = weak or mixed curves, or effect the other way; inactive = no such curve, though single readings can be large or run the other way; the % refers to the signal ratio)
In short: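 Beta-lactamase FRET fluorescence is read after 2 hr at room temperature with LiveBLAzer B/G substrate. Before that, ER-alpha-bla HEK293 cells sit 4 hr after plating, then receive compound plus 17beta-estradiol and incubate 18 hr at 37C.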

Chain of Aromatase (Homo sapiens) (P11511 whole entry, looked up): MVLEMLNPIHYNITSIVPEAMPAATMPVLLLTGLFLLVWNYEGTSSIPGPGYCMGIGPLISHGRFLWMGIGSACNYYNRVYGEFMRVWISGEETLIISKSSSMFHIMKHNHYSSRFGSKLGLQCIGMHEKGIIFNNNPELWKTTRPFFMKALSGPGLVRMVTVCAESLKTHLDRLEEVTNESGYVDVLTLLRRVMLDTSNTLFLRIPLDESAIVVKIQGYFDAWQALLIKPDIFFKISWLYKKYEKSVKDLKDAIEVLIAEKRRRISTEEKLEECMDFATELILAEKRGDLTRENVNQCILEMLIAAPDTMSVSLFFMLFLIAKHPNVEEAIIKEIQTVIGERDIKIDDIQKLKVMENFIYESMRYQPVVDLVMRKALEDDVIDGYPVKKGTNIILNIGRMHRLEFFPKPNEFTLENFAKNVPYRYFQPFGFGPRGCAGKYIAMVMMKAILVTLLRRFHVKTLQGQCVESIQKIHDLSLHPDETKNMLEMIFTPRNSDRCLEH
Chain of Aryl hydrocarbon receptor (Homo sapiens) (P35869 whole entry, looked up): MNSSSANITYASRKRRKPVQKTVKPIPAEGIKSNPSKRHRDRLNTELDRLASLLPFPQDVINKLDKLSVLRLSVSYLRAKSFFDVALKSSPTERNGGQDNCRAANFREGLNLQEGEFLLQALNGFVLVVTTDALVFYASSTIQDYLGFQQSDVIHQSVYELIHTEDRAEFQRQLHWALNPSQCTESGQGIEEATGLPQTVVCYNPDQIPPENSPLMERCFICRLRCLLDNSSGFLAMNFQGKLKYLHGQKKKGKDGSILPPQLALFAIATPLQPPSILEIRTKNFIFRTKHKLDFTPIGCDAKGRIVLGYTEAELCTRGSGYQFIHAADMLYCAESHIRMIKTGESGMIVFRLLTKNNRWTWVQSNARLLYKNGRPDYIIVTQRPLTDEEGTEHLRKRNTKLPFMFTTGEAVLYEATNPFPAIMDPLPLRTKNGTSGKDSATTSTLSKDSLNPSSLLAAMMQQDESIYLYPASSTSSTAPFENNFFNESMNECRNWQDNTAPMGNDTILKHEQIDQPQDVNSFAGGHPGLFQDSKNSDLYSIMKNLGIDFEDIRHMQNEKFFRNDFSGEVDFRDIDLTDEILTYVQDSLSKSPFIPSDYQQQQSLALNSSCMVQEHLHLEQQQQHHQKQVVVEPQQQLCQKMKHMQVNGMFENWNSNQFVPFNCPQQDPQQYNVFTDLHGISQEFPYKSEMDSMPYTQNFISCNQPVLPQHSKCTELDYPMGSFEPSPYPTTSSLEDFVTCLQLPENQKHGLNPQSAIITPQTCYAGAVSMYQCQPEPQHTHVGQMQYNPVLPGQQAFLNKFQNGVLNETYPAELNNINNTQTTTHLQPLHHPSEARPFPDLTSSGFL
Chain of Estrogen receptor (Homo sapiens) (P03372 whole entry, looked up): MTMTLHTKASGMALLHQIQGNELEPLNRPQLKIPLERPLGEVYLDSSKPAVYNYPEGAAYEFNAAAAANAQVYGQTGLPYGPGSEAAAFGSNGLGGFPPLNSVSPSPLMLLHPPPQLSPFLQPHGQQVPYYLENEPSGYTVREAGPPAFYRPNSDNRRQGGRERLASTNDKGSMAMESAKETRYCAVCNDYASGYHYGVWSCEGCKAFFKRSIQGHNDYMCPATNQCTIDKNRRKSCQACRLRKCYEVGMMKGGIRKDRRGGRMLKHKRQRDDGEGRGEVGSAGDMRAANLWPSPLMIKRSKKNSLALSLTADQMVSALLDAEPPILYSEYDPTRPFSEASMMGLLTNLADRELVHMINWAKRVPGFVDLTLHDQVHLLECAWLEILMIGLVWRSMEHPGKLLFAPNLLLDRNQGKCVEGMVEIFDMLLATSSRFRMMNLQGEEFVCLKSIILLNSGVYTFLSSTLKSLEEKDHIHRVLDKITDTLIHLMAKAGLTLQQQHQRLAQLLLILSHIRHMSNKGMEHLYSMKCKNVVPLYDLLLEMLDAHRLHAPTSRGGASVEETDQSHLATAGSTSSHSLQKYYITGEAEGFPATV
Chain of Peroxisome proliferator-activated receptor gamma (Homo sapiens) (P37231 whole entry, looked up): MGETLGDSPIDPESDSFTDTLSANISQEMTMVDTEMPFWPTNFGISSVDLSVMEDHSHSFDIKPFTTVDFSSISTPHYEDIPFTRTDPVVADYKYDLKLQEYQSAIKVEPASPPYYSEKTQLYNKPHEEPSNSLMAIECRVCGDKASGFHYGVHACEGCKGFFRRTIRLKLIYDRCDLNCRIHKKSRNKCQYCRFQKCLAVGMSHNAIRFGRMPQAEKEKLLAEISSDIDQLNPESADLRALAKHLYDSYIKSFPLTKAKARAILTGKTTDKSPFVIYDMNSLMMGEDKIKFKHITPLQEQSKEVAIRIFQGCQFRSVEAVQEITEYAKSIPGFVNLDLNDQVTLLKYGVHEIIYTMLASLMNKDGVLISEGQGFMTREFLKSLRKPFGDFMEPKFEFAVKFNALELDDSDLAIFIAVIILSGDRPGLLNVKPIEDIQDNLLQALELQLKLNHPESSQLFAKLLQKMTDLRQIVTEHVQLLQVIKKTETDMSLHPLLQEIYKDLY

Compound	Potency [1]	outcome [2]	Potency [3]	Potency [4]	Potency [5]	Potency [6]	Potency [7]	Potency [8]	Potency [9]	Potency [10]	Potency [11]	Potency [12]	Potency [13]	Potency [14]	Potency [15]	Potency [16]	Potency [17]	Potency [18]	Potency [19]	Potency [20]
CCOC(=O)Cn1cccc1-c1nc(-c2ccc(OC)cc2)c(-c2ccc(OC)cc2)s1	13.3 µM (active)	inactive	inactive	inactive	inactive	inactive	inactive	inactive	inactive	inactive	inactive	inactive	inactive	7.5 µM (active)	inactive	inactive	inactive			
CCC(CC)C(C)CCOC(C)=O (configuration not stated)	inactive	inactive	inactive				inactive	inactive	inactive	inactive	inactive	inactive	inactive	inactive	inactive	inactive	inactive			
O=C1CCCCCCCCCCCCCCCO1	inactive	inactive	inactive	inactive	inactive	inactive	inactive	inactive	inactive	inactive	inactive	inactive	inactive		inactive	inactive	inactive			
COc1ccc(-c2coc3cc(O)ccc3c2=O)cc1	inactive	inactive	inactive	7.76 µM [inconclusive] (active)	1.54 µM (active)		inactive	inactive	inactive	6.86 µM (active)	inactive		inactive		inactive	inactive	inactive	inactive		
C=CCn1c(=O)n(CC=C)c(=O)n(CC=C)c1=O	inactive	inactive	inactive				inactive	inactive	inactive	inactive	inactive	inactive	inactive	inactive	inactive	inactive	inactive		inactive	
Nc1ccc(C(=O)O)c(O)c1	inactive	inactive	inactive				inactive	inactive	inactive	inactive	inactive	inactive	inactive	inactive	inactive	inactive	inactive			
CCc1cccc(CC)c1NC(=O)CN(CC(=O)O)CC(=O)O	inactive	inactive		inactive	inactive	inactive	inactive	inactive	inactive	inactive	inactive	inactive	inactive	inactive	inactive	inactive	inactive			inactive
CCCC[P+](C)(CCCC)CCCC	inactive	inactive	inactive			inactive	inactive	inactive	inactive	inactive	inactive		inactive	inactive	inactive		inactive			inactive
CCCCCCCC	inactive	inactive	inactive			inactive	inactive	inactive	inactive	inactive	inactive		inactive	inactive	inactive	inactive	inactive	inactive	inactive	inactive
COc1cc(C)ccc1O	inactive	inactive	inactive		inactive	inactive		inactive	inactive	inactive	inactive	inactive	inactive	inactive		inactive	inactive	inactive	inactive	
CCCCOC(=O)CC	inactive	inactive	inactive				inactive	inactive	inactive	inactive	inactive		inactive	inactive	inactive	inactive	inactive	inactive	inactive	
CCN(CC)C(=O)c1cc(S(=O)(=O)Cc2ccccc2)c(N2CCC(c3ccccc3)CC2)cc1N(CC)CCN(C)C	4.22 µM (active) and 4.8 µM (active)	inactive		inactive	inactive	inactive				inactive	23.7 µM (active)				21.4 µM (active)		21.6 µM (active)		inactive	inactive
OC/C=C/CO	inactive	inactive	inactive			inactive	inactive	inactive	inactive	inactive	inactive	inactive	inactive	21.6 µM (active)	inactive	inactive	inactive	inactive	inactive	inactive
CC(=O)Oc1cc2c(s1)CCN(C(C(=O)C1CC1)c1ccccc1F)C2 (configuration not stated)	inactive	inactive		inactive	inactive	inactive	inactive	inactive	inactive	inactive	inactive	inactive	inactive	inactive	inactive	inactive	inactive		inactive	inactive
